Over roughly 24,000 sequences, “enrichment r” has its median near 0.99; the highest 2% begin near 3.7. This excerpt belongs to a sample that is enriched for the highest values.

The source of these data is PMC12136788.

B1: chr1:150192712:150192713:-_ENSG00000143401_ENST00000314136|hu_hu|motif|central (ssRNA)
RNA: GGGAGUUCUACAGUCCGACGAUCGCACCAUACUACACCUGUGUAAAAGUGAUCAUGUUUUAAUUAUGGGCUAAAAAUGACGGAUACAGUAAGCUUGAAUUUAAAAAAUUAAGUCUAAAUAAAUUGCUAGGGAAUUCCACAAUGCAACAGAGGAUUGAGCAUCA
B2: chr4:25749455:25749456:-_ENSG00000091490_ENST00000264868|hu_hu|hu_hu_hu_mus_False|8_68 (ssRNA)
RNA: GGGAGUUCUACAGUCCGACGAUCGCACUAUGACCUCUAGAAAAAUCCACAGGGGGAAAAAAUGUAAACCAAUUUACAAUGUUAUCGCCUUCCCUGUGUGUGGAGUGUUUGUCUCAAGGCUCCUUCUUGCCUUAUAAUUUGGGACAACAGAGGAUUGAGCAUCA
B3: chr4:144460044:144460045:+_ENSG00000153147_ENST00000283131|hu_mus|hu_hu_hu_mus_False|18_68 (ssRNA)
RNA: GGGAGUUCUACAGUCCGACGAUCACGGUCCAUAGCCUGAAGAUCAACUUGCGGAUUCCAAUCUGAGUCAUACAAAAUGACUACAUCAGCAGUUGCAAGAUUGAUGCCCAGACCACCAGCACGCGUGCUUAGCAUAAAUACAAACAACAGAGGAUUGAGCAUCA
B4: 47062174_47062422_1437_CDS_ENSG00000130985_ENST00000335972|human|control|control (ssRNA)
RNA: GGGAGUUCUACAGUCCGACGAUCGACCUCUUUGUCCUCAGGGAGACACUCAAGGGCAUCAAAGUAUAGCCACUGCAUGAUGGGCAUGAACUUCCCGGAGCAGGCCUUCAUGACUUCCUGGGCAGCCAGGCCCCCAAUGAAGGCCAACAGAGGAUUGAGCAUCA
B5: chr2:180329438:180329439:+_ENSMUSG00000049401_ENSMUST00000029087|mus_hu|FALSE|FALSE (ssRNA)
RNA: GGGAGUUCUACAGUCCGACGAUCCUCUGAGGCACUCUGAGGGCCUGGCUCUGUGGGCGGCUGCUCCCGCCGGCUCAGCUCCAGCUUCCUCUUCUUGCUCUCUUUGGGGCUUAAGGGCUCCGGCCUAUCUUCCCCGUGGCCCCCCAACAGAGGAUUGAGCAUCA
B6: chr7:133967480:133967481:+_ENSMUSG00000058966_ENSMUST00000079423|mus_mus|FALSE|FALSE (ssRNA)
RNA: GGGAGUUCUACAGUCCGACGAUCAGGGAGUUGGAGGUGAAGAAGGGAUUGCCAAGCCAGAAAGGGAGAGAGAAAGAGGGAGGGGGAGGCACAAAGGGGCCAGGGCGGGGACAGGAUGGGACAAGAGGACCAGUUCAGGGCAAGCAACAGAGGAUUGAGCAUCA
B7: chr6:30691630:30691631:+_ENSG00000196230_ENST00000327892|hu_hu|FALSE|FALSE (ssRNA)
RNA: GGGAGUUCUACAGUCCGACGAUCAGCUCGAUACUGCUGGCUUCCACGGCUGGUGAGAGGGGCAAAGCCAGGCAUAAAGAAAUGGAGACGUGGGAAGGGGACCAUGUUGACUGCCAACUUGCGGAGGUCAGCAUUGAGCUGGCCCAACAGAGGAUUGAGCAUCA
B8: 44991723_44991843_1432_CDS_ENSMUSG00000038518_ENSMUST00000173246|mouse|control|control (ssRNA)
RNA: GGGAGUUCUACAGUCCGACGAUCCUGAGCAGACCGAUGCGAAGGGGGAGGUUGGUGGUUGGCAGCAAGUCCCUUGGCAGAGGAAGCCGCAGCCGAGGCGGCCGUGGGCUGAGCCCCUGAAGCCUGUUCUCUCCGGCUGUCUGCCAACAGAGGAUUGAGCAUCA
B9: 86322860_86322980_198_3pUTR_ENSG00000135018_ENST00000376395|human|control|control (ssRNA)
RNA: GGGAGUUCUACAGUCCGACGAUCCUUCCUCCUCCCUGCCCCUUCCCCCACGUCCCUUCGCCGGCGCCGCGCGGAGCACGCCGGGUAACGCGCCUGGCGGCGUCGCCGAGUCAUCCCCGGCUGGCGCGACUUUGAGCUCAGCCUCAACAGAGGAUUGAGCAUCA
B10: 132387670_132387790_77_5pUTR_ENSG00000170606_ENST00000304858|human|control|control (ssRNA)
RNA: GGGAGUUCUACAGUCCGACGAUCGGUACUGCAACCGAGAGCGCUGCUCAGGCCGGCUCCGGCUCAGUGGCCGCAGAGGAGGCGCCGGUAGCGGGGGCGGAGAAGAUCUCGAAAGAUCUCGUUGCGACGAGAGCGGAGCCGCAGCAACAGAGGAUUGAGCAUCA
B11: 126416003_126416123_291_3pUTR_ENSMUSG00000078429_ENSMUST00000105256|mouse|control|control (ssRNA)
RNA: GGGAGUUCUACAGUCCGACGAUCAGGCGGCCUGCACAGAGGGCGGGCGGGCCAGGCGGCGGCUUCCCCGGUGCCCCCAGCCCCGAUCCCCCGGUGGCAGCUCCGGGCUCCUCAGUUUGGGUCCAACAUGGAGAAUCCGGAGCGCAACAGAGGAUUGAGCAUCA
B12: 98346538_98346658_211_5pUTR_ENSG00000077147_ENST00000371142|human|control|control (ssRNA)
RNA: GGGAGUUCUACAGUCCGACGAUCCAGCCACAGCGCGGCGGCCGCCGCCACGCCAAGAGCGCCAGGCAGCGGCCUCAUCCUCCGCGCCCCUCCGGCCCGGAGCCGGCUCACCGACUCCUCCUCCCGCCGCCGCCUCCUCCGCCGCAACAGAGGAUUGAGCAUCA
B13: 91300164_91300284_179_3pUTR_ENSMUSG00000038459_ENSMUST00000117085|mouse|control|control (ssRNA)
RNA: GGGAGUUCUACAGUCCGACGAUCCCGCCGGGGCGGGCGCGGGGGUCGCCGCGGGAGCGGGCGCGCGCUGCUCGGGCGCCAGCACCGUGUAGGUGGGUUCGGGCGGCAGGAAGGCCAGCUUGGCGGCGAUGCGGCUCGGACAAGCAACAGAGGAUUGAGCAUCA
B14: 62352434_62352554_269_CDS_ENSMUSG00000018509_ENSMUST00000018653|mouse|control|control (ssRNA)
RNA: GGGAGUUCUACAGUCCGACGAUCCUGCUCCCCCAGGUCGAGCGCCGACACCGAGGCGGCGGGGGUGACCGCCGGCGGUGGCUCCUCGGCGGCCGCCUCCUGGGCCCGCGGCGGUGGCUUGGGCCGCGGCUUUGCCGACGGCUGCAACAGAGGAUUGAGCAUCA
B15: chr9:123912698:123912699:+_ENSG00000119397_ENST00000373850|hu_hu|FALSE|FALSE (ssRNA)
RNA: GGGAGUUCUACAGUCCGACGAUCAUGGUGUUCAGGGACGUUGCAAUGCAGCACACCCAUAGGGAUGAAGGGGAUGGAGAAGUUGGGGGGUGGAGGCCCAUACACCAUGGGGGCCCCAGCAGGAGGUGGGCCAUAAACAACAGUCAACAGAGGAUUGAGCAUCA
B16: chr6:35489678:35489679:-_ENSMUSG00000029840_ENSMUST00000031866|mus_hu|FALSE|FALSE (ssRNA)
RNA: GGGAGUUCUACAGUCCGACGAUCAGAAGAUGAGGAGGCGGUGGCAGCAGCAAGCGGAUGCCGCCGGGCGAGAGGGAGGCAGGGCCGCGCGAAGCCGGAGAGGAGAAGAAGAGAAGGAGGGUUAGGCUGCCAGGCGGGCGAGGCCAACAGAGGAUUGAGCAUCA

The assay concerns the target T1, UNK ZnF1-3 (human, UniProt Q9C0B0 31-174).
T1 sequence: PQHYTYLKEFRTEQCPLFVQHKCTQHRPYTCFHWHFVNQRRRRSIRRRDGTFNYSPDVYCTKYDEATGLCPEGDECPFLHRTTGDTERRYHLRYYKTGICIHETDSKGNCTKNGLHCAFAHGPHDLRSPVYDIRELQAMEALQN
Nature of the assay: nsRBNS (natural sequence RNA bind-n-seq); RBNS binding buffer (assumed for nsRBNS): 25 mM Tris pH 7.5, 150 mM KCl, 3 mM MgCl2, 0.01% Triton X-100, 500 ug/ml BSA, 20 U/ml SUPERase-In, 4 C; UNK is unkempt and MSI1 is Musashi-1; names of the RNAs are library labels; protein concentration not given here; high values mean tight binding.
B1 gave a binding signal of 5.11 enrichment R.
B2 came in with a binding signal of 0.719 enrichment R.
Turning to B3, the binding signal amounted to 1.01 enrichment R.
As for B4, the binding signal was 1.06 enrichment R.
The same measure for B5: 0.81 enrichment R.
On to B6, for which the binding signal stood at 5.53 enrichment R.
As to B7, the binding signal amounted to 1.75 enrichment R.
B8 had a binding signal of 1.39 enrichment R.
The figure for B9 is 0.759 enrichment R; for B10 it is 1.09 enrichment R; for B11 it is 2.26 enrichment R.
Regarding B12, the binding signal was determined as 5.42 enrichment R.
The same measure for B13: 0.777 enrichment R.
The figure for B14 is 4.47 enrichment R; for B15 it is 1.48 enrichment R; for B16 it is 3.69 enrichment R.
